{"source": "PubChem BioAssay (Tox21)", "note": "Inconclusive results are not listed. Entries that show only a call come without a potency. Active and inactive are the calls of the source. Calls come from the whole dose curve; as a rule, active = well fitted cell-killing curve with a large enough effect in the repeat runs; inconclusive = weak or mixed curves, or effect the other way; inactive = flat fitted curve, though single readings scatter. Potency is the fitted concentration of half-maximal effect.", "data": [{"assay": "qHTS assay to identify small molecule agonists of the estrogen receptor beta (ER-beta) signaling pathway - cell viability counter screen (AID 1259380); note: nearly all actives have a fitted effect of over 30% in size", "conditions": "ER-beta-bla HEK293T viability, CellTiter-Glo luminescence, 16 h; series mostly up to 92.4 µM", "description": "National Center for Advancing Translational Sciences [NCATS]\nNIH Chemical Genomics Center [NCGC]\nU.S. Environmental Protection Agency [EPA]\nNational Institutes of Environmental Health Sciences [NIEHS]\nNational Toxicology Program [NTP]\nU.S. Food and Drug Administration [FDA]\nEstrogen receptor (ER), a nuclear hormone receptor, plays an important role in development, metabolic homeostasis and reproduction. Two subtypes of ER, ER-alpha and ER-beta, have similar expression patterns with some uniqueness in both types. Endocrine disrupting chemicals (EDCs) and their interactions with steroid hormone receptors like ER causes disruption of normal endocrine function. To identify the compounds that activate ER signaling, an ER beta-UAS-bla GripTite cell line (Life Technologies, Madison, WI, USA) containing a beta-lactamase reporter gene under the control of an UAS response element was used to screen Tox21 10K compound library. The cytotoxicity of the Tox21 compound library against the ER-beta-bla cell line was tested in parallel by measuring the cell viability using CellTiter-Glo assay in the same wells.\nTox21 Assay Protocol Summary:\nER-beta-UAS-bla HEK293T cells were dispensed at 2,000 cells/5 uL of assay medium containing 2% charcoal stripped FBS per well into black wall/clear-bottom 1536-well plates using a Multidrop Combi (ThermoFisher Scientific, Waltham, MA) dispenser. After the assay plates were incubated at a 37C and 5% CO2 for 6 hr, 23 nL of compounds dissolved in DMSO, positive controls or DMSO only was transferred to the assay plate by a Pintool station (Kalypsys, San Diego, CA). The plates were incubated at 37C and 5% CO2 for 16 hr. Then 1 uL of LiveBLAzerTM B/G FRET substrate was added using a BioRAPTR FRD (Flying Reagent Dispenser, Aurora Discovery, San Diego, CA) and then the plates were incubated at room temperature for 2 hours, and fluorescence intensity was measured by an Envision plate reader (PerkinElmer, Shelton, CT). For cell viability readout that measures cytotoxicity, 4 uL/well of CellTiter-Glo reagent was added into the assay plates using a FRD. After 30 min incubation at room temperature, the luminescence intensity in the plates was measured using a ViewLux (PerkinElmer) plate reader.", "values": [{"smiles": "COC(=O)NC(=S)Nc1ccccc1NC(=S)NC(=O)OC", "Potency": "inactive"}, {"smiles": "Cc1ccccc1O", "Potency": "inactive"}, {"smiles": "Nc1ccc(Br)cc1", "Potency": "inactive"}, {"smiles": "CCCCCCCCCl", "Potency": "inactive"}, {"smiles": "COc1ccc2c3c1O[C@H]1[C@@H](O)C=C[C@H]4[C@@H](C2)N(C)CC[C@@]341", "Potency": "inactive"}, {"smiles": "C#CC(C)(C)NC(=O)c1cc(Cl)cc(Cl)c1", "Potency": "inactive"}, {"smiles": "C=CCO", "Potency": "inactive"}, {"smiles": "CN(C)CCO", "Potency": "inactive"}, {"smiles": "CCCCN(CC)C(=O)SCCC", "Potency": "inactive"}, {"smiles": "O=S(=O)(c1ccc(Cl)cc1)c1cc(Cl)c(Cl)cc1Cl", "Potency": "inactive"}, {"smiles": "O=c1[nH]c2ccccc2c(=O)o1", "Potency": "inactive"}, {"smiles": "CCC(C)(CC)c1cc(NC(=O)c2c(OC)cccc2OC)on1", "Potency": "inactive"}, {"smiles": "CC(C)=C[C@@H]1[C@@H](C(=O)OCc2coc(Cc3ccccc3)c2)C1(C)C", "Potency": "inactive"}, {"smiles": "CNC(=O)Oc1ccccc1OC(C)C", "Potency": "inactive"}, {"smiles": "O=C(O)c1ccccn1", "Potency": "inactive"}, {"smiles": "O=[N+]([O-])c1ccccc1", "Potency": "inactive"}, {"smiles": "O=c1n(Cl)c(=O)n(Cl)c(=O)n1Cl", "Potency": "inactive"}, {"smiles": "Nc1c(Cl)c(Cl)nc(C(=O)O)c1Cl", "Potency": "inactive"}, {"smiles": "COC(=O)c1ccccc1C(=O)OC", "Potency": "inactive"}, {"smiles": "CCc1cccc(C)c1N(C(=O)CCl)C(C)COC", "note": "(stereo not given)", "Potency": "inactive"}, {"smiles": "CCC[CH2][Sn]([Cl])([Cl])[Cl]", "Potency": "inactive"}, {"smiles": "CCCN(CCC)c1c([N+](=O)[O-])cc(C(F)(F)F)cc1[N+](=O)[O-]", "Potency": "inactive"}, {"smiles": "CC(C)(Cl)Cl", "Potency": "inactive"}, {"smiles": "CCOP(OCC)OCC", "Potency": "inactive"}, {"smiles": "c1ccc2c(c1)Oc1ccccc1O2", "Potency": "inactive"}, {"smiles": "BrCCBr", "Potency": "inactive"}, {"smiles": "CCNc1nc(NC(C)C)nc(SC)n1", "Potency": "inactive"}, {"smiles": "OCCN(CCO)CCO", "Potency": "inactive"}, {"smiles": "O=NN1CCCCCCC1", "Potency": "inactive"}, {"smiles": "c1ccc2c(c1)oc1ccccc12", "Potency": "inactive"}, {"smiles": "Clc1cccc(Cl)c1Cl", "Potency": "inactive"}, {"smiles": "Oc1ccccc1Cl", "Potency": "inactive"}, {"smiles": "CN(C)[C@@H]1C(=O)C(C(N)=O)=C(O)[C@@]2(O)C(=O)C3=C(O)c4c(O)cccc4[C@@](C)(O)[C@H]3C[C@@H]12", "Potency": "inactive"}, {"smiles": "CCCCOC(=O)c1ccccc1C(=O)OCCCC", "Potency": "inactive"}, {"smiles": "Cn1cc(-c2ccccc2)c(=O)c(-c2cccc(C(F)(F)F)c2)c1", "Potency": "59.6 µM (active)"}, {"smiles": "O=C1CCCN1", "Potency": "inactive"}, {"smiles": "c1cc2c3c(cccc3c1)CC2", "Potency": "inactive"}, {"smiles": "CC1OC(C)OC(C)O1", "note": "(stereo not given)", "Potency": "inactive"}, {"smiles": "CCN(CC)c1ccccc1", "Potency": "inactive"}, {"smiles": "c1ccc(OP(Oc2ccccc2)Oc2ccccc2)cc1", "Potency": "inactive"}]}]}
